In PubChem BioAssay AID651638 (Johns Hopkins Ion Channel Center, 2012):
The whole screen tested about 2,400 compounds, of which about 2,400 (100%) were called active.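 How the source made its calls: active means ratio percent of control, averaged over triplicates, above buffer control mean plus 5 SD (cut at about 64% in these data); inactive means the rest.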 So high a share suggests a set chosen from earlier hits. The list is a sample of the results.

biological target: Potassium channel subfamily K member 3 (Homo sapiens) (UniProt O14649); assay: TASK1 potassium channel blockade, triplicate retest – CHO cells, FluxOR thallium flux, confirmation (AID 651638); details: CHO-KCNK3 thallium flux, FluxOR fluorescence, at 10 µM, stronger effect = higher value;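 further: ratio is the fluorescence rise from min to max over baseline after thallium stimulus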
Sequence (O14649 whole entry, looked up): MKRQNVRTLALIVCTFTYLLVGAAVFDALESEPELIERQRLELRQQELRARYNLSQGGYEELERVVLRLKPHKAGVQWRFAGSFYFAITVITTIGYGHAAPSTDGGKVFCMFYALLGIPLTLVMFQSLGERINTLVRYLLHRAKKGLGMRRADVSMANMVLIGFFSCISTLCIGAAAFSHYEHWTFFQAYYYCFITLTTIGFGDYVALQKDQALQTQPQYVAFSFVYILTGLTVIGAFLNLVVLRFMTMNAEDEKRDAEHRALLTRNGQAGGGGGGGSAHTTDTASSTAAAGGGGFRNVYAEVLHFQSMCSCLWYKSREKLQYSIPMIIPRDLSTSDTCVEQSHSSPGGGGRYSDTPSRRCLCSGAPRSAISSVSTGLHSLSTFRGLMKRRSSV

Row | SMILES | ratio percent of control
1 | COc1ccccc1C1=NCc2nnc(CSC)n2-c2ccc(Cl)cc21 | 54.7% (active)
2 | CCOC(=O)C1SC2(C(F)(F)C(F)F)CC1(O)c1c(c(OC)c3occc3c1OC)O2 (stereo not drawn) | 112% [0% buffer, 100% carvedilol maximal block] (active)
3 | CCCCCCN=C(CC)c1c(O)n(CCCC)c(=O)[nH]c1=O | 129% (active)
